# Assay outcomes deposited in PubChem by National Center for Advancing Translational Sciences (NCATS).
# Shown are actives, neighbours in structure and some others; about 5.7% of the full set was active somewhere.
# KB-3-1 tox – KB-3-1 parental cell cytotoxicity. KB-3-1 viability, CellTiter-Glo ATP luminescence, 72 h. Potency, µM (series often up to 46.1 µM), actives largely listed as cytotoxic. 400,000 compounds, 1.4% hits. AID 1347075; also: potency is read from the fitted curve at half-maximal effect; nearly all actives have a fitted effect of over 60% in size
#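 KB-3-1 parental drug-naive adenocarcinoma cells in DMEM/10% FBS, incubated 72 h at 37 C with pin-transferred compounds across a concentration series. Viability by CellTiter-Glo luminescence; concentration-response curves fitted after normalization.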
# Giardia killer – kills Giardia lamblia; Giardia lamblia trophozoite viability; activity change, % at 7.66 µM, hits read low; 340,000 compounds, 0.15% hits; in the data active = activity change below about -80%; inconclusive = between about -30% and that limit;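 also: parasites exposed to compound for two days anaerobically before the ATP read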
#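 Viability, read as ATP luminescence: trophozoites at 100 cells/well, compound added, 48 hrs anaerobic at 37 deg C, then 15-30 min room-temperature development before reading.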
# PI4K2A block – inhibitors of human PI4K2A | purified PI4K2A, ADP-Glo luminescence, 1 h; stronger effect = lower value | activity change, negative = inhibition, % at 76.9 µM | Q9BTU6 | 420,000 compounds, 0.13% hits; in the data active = activity change below about -50%; inconclusive = mostly about -30% to -49%;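 also: -100% = wells without enzyme as full effect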
# Target sequence (Q9BTU6 whole entry, looked up): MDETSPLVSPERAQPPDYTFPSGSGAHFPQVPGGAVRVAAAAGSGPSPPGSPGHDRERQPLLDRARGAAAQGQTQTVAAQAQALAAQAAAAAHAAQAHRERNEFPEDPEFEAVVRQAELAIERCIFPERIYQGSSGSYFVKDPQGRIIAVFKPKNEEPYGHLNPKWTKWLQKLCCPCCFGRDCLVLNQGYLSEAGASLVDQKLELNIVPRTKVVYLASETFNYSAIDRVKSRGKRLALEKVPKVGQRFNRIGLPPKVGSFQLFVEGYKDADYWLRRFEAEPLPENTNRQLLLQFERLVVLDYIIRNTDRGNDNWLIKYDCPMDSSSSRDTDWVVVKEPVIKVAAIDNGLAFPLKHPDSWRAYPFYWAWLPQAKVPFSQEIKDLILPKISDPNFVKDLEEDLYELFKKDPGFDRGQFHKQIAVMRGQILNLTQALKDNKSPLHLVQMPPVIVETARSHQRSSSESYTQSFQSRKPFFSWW
#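 ADP-Glo luminescence measured ADP generated by PI4K2A enzyme (4 ug/mL before mixing) with 1.2 mM PI substrate (pre-mix) and 300 microM ATP (pre-mix). Tris pH7.5 buffer with MgCl2, Triton X-100; 1 h reaction at ambient temperature.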
# KB-V1 cytotox – kills drug-selected multidrug resistant KB-V1 cells; KB-V1 MDR cells viability, CellTiter-Glo, 72 h; Potency, µM (titrated, usually from 46.1 µM), most hits filed as cytotoxic; 400,000 compounds, 3.4% hits; also: potency is read from the fitted curve at half-maximal effect; nearly all actives have a fitted effect of over 60% in size
#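 Cytotoxicity toward P-gp-expressing KB-V1 cells was determined as loss of CellTiter-Glo luminescence after 72 h at 37 degrees C. Compounds were tested in quantitative HTS format across a concentration range, with curves fitted to normalized data.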
# A549 tox – counter-screen for Nrf2 inhibitors: cytotoxicity in A549 cells. AID 504648. 390,000 compounds, 0.16% hits. Potency, µM (titrated, usually from 46 µM), for inactives: top-dose activity change, negative = cytotoxicity, actives largely listed as inhibitors. A549 ARE-Fluc cells, CellTiter-Fluor viability, 18-24 h; also: potency is read from the fitted curve at half-maximal effect
#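 A549 ARE-Fluc cells in 5% FBS OPTI-MEM, 5000 cells/well, rested 2 h then exposed to compounds in concentration-response for 18-24 h at 37 °C. Viability by CellTiter-Fluor fluorescence (Ex 405/Em 525) after 30 min; luciferase luminescence (BugLite, 15 min, RT) read afterwards.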
# Nrf2 block – Nrf2 pathway inhibition | A549 ARE-Fluc reporter, luciferase luminescence, 18-24 h | 360,000 compounds, 2.1% hits | AID 504444 | Potency, µM (top dose mostly 46 µM), without a hit: at the top dose activity change, negative = inhibition, hits mostly inhibitors; also: potency is read from the fitted curve at half-maximal effect; nearly all actives have a fitted effect of over 60% in size
#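 A549 ARE_Fluc cells (5000/well, 5% FBS OPTI-MEM) pre-incubated 2 h, then treated with compounds 18-24 h at 37C/5% CO2 in concentration-response. CellTiter-Fluor viability read first; BugLite luciferase luminescence after 15 min at room temperature gives Nrf2 activity.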
# * hit, by the source's call; i = inactive; ? = inconclusive; / = no result given; ! = not active in a repeat. Unless noted, calls follow the shape of the dose curve; as a rule, active = well fitted curve in the direction sought with a large enough effect; inconclusive = small, poorly fitted or top-dose-only effect, or another doubt; inactive = no such curve, though single readings can be large; an effect the other way counts as inactive or inconclusive. Unless noted, % is scaled to controls: 0 for no effect and ±100 for the full control effect.
SMILES,KB-3-1 tox,Giardia killer,PI4K2A block,KB-V1 cytotox,A549 tox,Nrf2 block
CCOC(=O)CSc1nc2cc(C(=O)OC)ccc2c(=O)n1CCN1CCOCC1,i,-16,-2,16µM*,-3%,-26%
COC[C@@H](c1ccc(C(F)(F)F)cc1)N1CCN(C2(C)CCN(C(=O)c3c(C)ncnc3C)CC2)C[C@H]1C,/,/,3,/,/,/
CCCC1CCc2c(sc(NC(=O)OCC)c2C#N)C1 (centres undefined),?,-13,4,5.8µM*,-5%,-17%
O=C(Cc1ccc(OCc2ccccc2)cc1)NO,i,/,/,i,/,/
CN1CC=C(c2ccc(C(F)(F)F)cc2)N(c2ccc(Br)cc2)C1=O,/,/,7,/,/,/
CCN(CC)CCCNC(=O)c1nn(C)c2c1CSc1ccccc1-2,/,/,-4,/,-5%,?
CS(=O)(=O)N(Cc1ccc(C(=O)NCCSc2ccccn2)cc1)c1ccccc1,i,-8,-1,5.8µM*,-8%,8%
COc1ccc(C(OC(=O)c2ccco2)C(=O)NC2CCCCC2)cc1 (centres undefined),i,-6,4,i,-8%,-11%
CCOc1ccccc1NC(=O)c1ccc(NC(=O)c2ccco2)cc1,i,4,-2,i,-2%,23µM*
Cc1nn(C(C)C(=O)NCc2ccccc2F)c(=O)c2nn(-c3ccccc3)c(C)c12 (centres undefined),i,-7,7,i,0%,2%
c1ccc2c(c1)sc[n+]2CCC1CCCCC1,i,/,/,i,/,/
O=C(/C=C/c1ccc(F)cc1)N1CCN(c2ccccn2)CC1,i,-14,3,i,1%,-11%
Cc1ccc(NC(=O)NNC(=O)Cn2nc(-c3ccccc3)c(-c3ccccc3)c(C#N)c2=O)cc1,6.5µM*,8,-4,i,?,18%
CCOc1ccccc1N(C)C(=O)c1c2c(nc3ccccc13)C(=O)N(C1CCCCC1)C2,i,/,-2,i,-1%,-16%
CNc1ccccc1C(C)(C)c1cc(-c2cccc([N+](=O)[O-])c2)no1,i,11,-1,i,2%,-11%
CC(=O)c1ccc(Nc2nc3ccccc3nc2NS(=O)(=O)c2cccs2)cc1,?,-1,3,?,1%,0%
Cc1ccccc1NC(=O)Cn1nnc(C(=O)NCc2ccco2)c1N,18µM*!,-14,-2,?,-17%,-20%
Cc1cc(C(=O)C(C)OC(=O)c2ccc(NC(=O)CC#N)cc2)c(C)n1-c1ccccc1 (centres undefined),i,-2,3,i,-12%,18µM*
CCOc1cc(/C=N/O)ccc1OCC(=O)Nc1cccc(C)c1,i,3,4,13µM*,-3%,12%
Cc1ccc(NC(=O)c2nnn(CC(=O)Nc3ccc(C)c(Cl)c3)c2N)c(C)c1,/,/,-3,/,-1%,?
Cc1cccc(C)c1-n1nnnc1C(c1ccnc2ccccc12)N1CCCN(C(=O)OC(C)(C)C)CC1 (centres undefined),?,/,-2,i,/,/
Cc1[nH]n(-c2ccccc2)c(=O)c1/C=N/NC(=O)c1cccc(F)c1,?,-3,-10,?,-27%,7.3µM*
CC(C)(C)c1csc(NNC(=O)c2ccc(Cl)cc2)n1,i,12,5,i,9%,?
Cn1c(=O)n(C)c2cc(NS(=O)(=O)c3ccc4c(c3)CCCC4)ccc21,18µM*,-2,2,9.2µM*,?,-41%
Cc1ccc(NC(=O)CN2C(=O)NC3(CCC(C)CC3)C2=O)c(Cl)c1 (centres undefined),i,-9,-4,18µM*,-29%,-28%
SMILES,KB-3-1 tox,Giardia killer,PI4K2A block,KB-V1 cytotox,A549 tox,Nrf2 block
Cc1sc2ncnc(NCC3(N4CCOCC4)CCCCC3)c2c1C,i,6,-1,?,-5%,/
O=C(OCc1cn(Cc2ccc(C(F)(F)F)cc2)nn1)N1CCCC1,/,/,-7,/,/,/
COc1cc(Cn2c3ccc(NC(=O)CCc4ccc(O)cc4)cc3c(=O)n2C)ccc1F,5.8µM*,/,-3,i,/,/
Cn1c(NCc2ccccc2)nc2cc(-c3ccccc3)sc2c1=O,i,/,2,i,/,/
O=C(Nc1ccc(S(=O)(=O)N2CCN(Cc3ccccc3)CC2)cc1)c1cnccn1,10µM*,-1,0,2.3µM*,-13%,4.1µM*
CCN(CC)S(=O)(=O)c1ccc(NC(=O)NCc2noc3ccc(C)cc23)cc1,?,/,-1,i,?,18µM*
CCOC(=O)N1CC=C2C(C#N)=C(N)C(C#N)(C#N)[C@H](c3ccsc3)[C@H]2C1,?,4,24,15µM*,-16%,/
OC(c1ccccc1)(c1ccccc1)C1CCN(CCCOc2ccc(F)cc2)CC1,i,/,-2,?,/,/
CC1(C)Cc2nc3sc4c(SCC(=O)NCc5ccco5)ncnc4c3cc2CO1,4.6µM*,-10,-17,?,?,/
CCn1c(SCc2ccc(C(C)(C)C)cc2)nnc1-c1ccc(C(C)(C)C)cc1,/,/,3,/,/,/
CCCCOCCCNC(=O)C[C@@H]1C[C@]2(C(=O)OCC)CCC3=C2N(CCC3)C1=O,/,/,2,/,/,/
Cc1ccc(NC(=O)COC(=O)c2ccccc2OCC(=O)N(C)C)cc1,?,/,/,i,/,/
Cc1ccc(NC(=O)C2CCCN2S(=O)(=O)c2ccc3nc(-c4ccccc4)[nH]c3c2)cc1F (centres undefined),/,/,-13,/,-3%,21µM*
CCc1ccc(CCNC(=O)OC2CC3CC2[C@H]2CCCCN2[C@H]3C)cc1 (some centres undefined),/,/,1,/,/,/
S=C(NCC1CCCO1)Nc1ccc(Nc2ccccc2)cc1 (centres undefined),i,-11,6,?,-22%,15µM*
O=C(Nc1ccccc1Cl)c1ccc2c(=O)n3c(nc2c1)CCC3,i,-18,-20,i,2%,?
CN(C)S(=O)(=O)c1ccc(N2C(=O)CC2(/C=C/c2ccccc2)C(=O)NC2CCCC2)cc1 (centres undefined),i,-4,0,5.2µM*,-5%,18%
COc1ccccc1C(=O)NC1CCCCN(Cc2cccc(C(F)(F)F)c2)C1=O (centres undefined),/,/,5,/,/,/
Cc1ccc(C(=O)Oc2ccc(/C=C3\C(=N)N4N=C(N5CCOCC5)SC4=NC3=O)cc2)cc1,i,1,1,?,5%,7.3µM*
Cc1ccc(-c2csc(N3CCC(NS(=O)(=O)c4ccc5c(c4)OCCO5)CC3)n2)cc1,?,-9,-4,?,?,15µM*
